LmPK inh: qHTS Assay for Inhibitors of Leishmania Mexicana Pyruvate Kinase (LmPK) | 0.37% of 290,000 active | Q27686 | purified LmPK, Kinase-Glo ATP luminescence, 1 h | Potency, µM (doses to about 57.5 µM), for the others: at the highest dose activity change, negative = inhibition, most hits filed as inhibitors | AID 1721, 2009; further: potency means the concentration at half of the fitted maximal effect; on the % scale 0 is the no-effect control and ±100 the full control effect
Target sequence (Q27686 whole entry, looked up): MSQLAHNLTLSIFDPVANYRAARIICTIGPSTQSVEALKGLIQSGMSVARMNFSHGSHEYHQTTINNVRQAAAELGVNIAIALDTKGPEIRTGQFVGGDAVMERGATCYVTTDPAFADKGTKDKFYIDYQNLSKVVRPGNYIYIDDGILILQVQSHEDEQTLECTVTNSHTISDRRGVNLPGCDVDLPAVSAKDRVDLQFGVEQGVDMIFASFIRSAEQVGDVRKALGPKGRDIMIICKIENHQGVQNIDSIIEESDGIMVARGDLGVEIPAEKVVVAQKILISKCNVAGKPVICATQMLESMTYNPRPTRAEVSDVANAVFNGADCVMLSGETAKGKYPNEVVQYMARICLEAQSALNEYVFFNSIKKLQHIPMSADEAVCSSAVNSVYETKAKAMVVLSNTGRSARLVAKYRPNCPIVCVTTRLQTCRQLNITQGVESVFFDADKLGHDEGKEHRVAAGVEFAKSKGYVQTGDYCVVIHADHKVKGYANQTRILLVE
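In 50 mM imidazole pH 7.2 with 7 mM MgCl2, LmPK (0.1 nM) turned over PEP (0.5 mM) and ADP (0.1 mM) for 1 h at room temperature. Luciferase read-out of ATP.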
CHX counter: Cycloheximide Counterscreen for Small Molecule Inhibitors of Shiga Toxin | cell reporter, cycloheximide protein synthesis inhibition counterscreen | max response, % | 12% of 300,000 active | AID 2314, 2010; in the data active means max response mostly above about 13%, no sharp cut-off; inactive means mostly below about 14%; further: read at 38.3 µM for the half of the compounds with a filed dose; 0% is about no effect
NS1 function inh: qHTS Assay for Inhibitors of Influenza NS1 Protein Function. Potency, µM (titrated, usually from 46.1 µM), for the others: at the top dose activity, positive = more growth. 0.4% of 270,000 active. AID 2326, 2010; calls by dose curve; further: potency means the concentration at half of the fitted maximal effect; actives are rising curves; nearly all actives have a fitted effect of over 50% in size
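S. cerevisiae expressing influenza A NS1, grown in glucose, washed, then diluted 1:100 into pH 6.0 -URA galactose medium with 23 nl compound. Growth recovery read as OD600; NS1-free strain serves as control.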
Giardia FBPA inh: qHTS Assay for Inhibitors of Fructose-1,6-bisphosphate Aldolase from Giardia Lamblia; A8B2U2; purified Giardia FBPA; Potency, µM (titrated, usually from 59.6 µM), for inactives: at the top dose activity, negative = inhibition, usual class: inhibitors; 0.71% of 290,000 active; AID 2451, 2010; further: potency means the concentration at half of the fitted maximal effect; on the % scale 0 is the no-effect control and ±100 the full control effect; nearly all actives have a fitted effect of over 55% in size
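40 nM FBPA preincubated 10 min at RT with compound (up to 57.5 uM final), then substrate plus GAPDH/TPI/NAD/arsenate coupling and diaphorase/resazurin added. Fluorescence read after 20 min at RT, 525/598 nm.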
Shiga toxin inh: A qHTS for Small Molecule Inhibitors of Shiga Toxin; Vero cells, Shiga toxin protein synthesis inhibition reporter; inhibition, % at 38.7 µM; 9.2% of 290,000 active; in the data active means inhibition mostly above about 28%, no sharp cut-off; inactive means mostly below about 43%; further: 0% is about no effect
The depositor's hits bear a star; ? = inconclusive; . = no result given; [ ] = dose if it differs, or a comment. Rows were chosen to be rich in hits. Some 14% of all compounds tested hit in one or more screens of this group. Unless noted, the call rests on the fitted dose curve; in most records, active means well fitted curve in the direction sought with a large enough effect; inconclusive means small, poorly fitted or top-dose-only effect, or another doubt; inactive means no such curve, though single readings can be large; an effect the other way counts as inactive or inconclusive.

SMILES	LmPK inh	CHX counter	NS1 function inh	Giardia FBPA inh	Shiga toxin inh
CC(C)[C@H](NC(=O)N1c2ccccc2NC(=O)[C@@H]1C(C)C)C(=O)N[C@@H](Cc1c[nH]c2ccccc12)C(=O)O	-14%	-1	15%	-1%	-2
NC(=O)c1c(-c2ccc(Cl)cc2Cl)csc1NC(=O)Cc1ccccc1	3%	16*	11%	0%	11
O=C(c1ccc(COc2ccccc2Br)o1)N1CCCCCC1	-8%	26*	-2%	3%	32*
O=C(Nc1ccccc1C(=O)NCCc1ccccc1)c1cnccn1	-2%	19*	-1%	12%	47
Cc1cc(C(=O)CSC(=S)SC(C)(C)C)ccc1Cl	.	.	-7%	.	.
CN(C)c1nc(-c2ccc([N+](=O)[O-])cc2)cs1	-5%	21*	-7%	-5%	78
CC(C)OCCCNc1ccc(N2C(=O)CCCC2=O)cc1[N+](=O)[O-]	-6%	-1	7%	-8%	4
O=C1/C(=N\S(=O)(=O)c2cccs2)C([n+]2ccccc2)=C([O-])c2ccccc21	-1%	-5	3%	?	-4
CN1CCN(C(=O)c2cc3sc4ccccc4c3s2)CC1	-20%	39*	0%	2%	49
CCOC(=O)N/N=C/C(Cl)=C/c1ccccc1	5%	38*	.	0%	54*
CCNc1ccc(C(=O)Nc2ccc3nc(C)sc3c2)cc1[N+](=O)[O-]	1%	27*	-16%	-1%	32
O=C(COC(=O)c1ccco1)Nc1cccc(Br)c1	5%	-6	-16%	-3%	32
CCOC(=O)c1[nH]c2ccccc2c1NC(C)=O	0%	-4	3%	0%	-7
CN(C)CCNc1nc2sc3c(c2c(=O)n1CCc1ccccc1)CCCCC3	2%	-1	7%	0%	-12
O=C(Cc1ccccc1)Nc1ccc(NC(=S)NC(=O)c2ccccc2)cc1	1%	-3	6%	.	20
C#CCCCCCCCCCCCC(O)CC(O)COC(C)=O (stereo unspecified)	.	.	.	5%	.
COc1ccccc1NC(=O)NNC(=O)COc1ccc2ccccc2c1	-8%	24*	-2%	.	-38
CCOC(=O)c1c(O)[nH]c(=O)c(CC)c1C	.	.	0%	.	.
O=C(NCCn1ccc2ccccc21)c1ccc2c(c1)OCO2	-3%	40*	-1%	3%	64*
CN(C)c1ccc(NC(=O)c2ccc3nsnc3c2)cc1	1%	46*	?	-10%	160*
Cc1cc(NC(=O)CSc2nnc(-c3cccc(Cl)c3)o2)no1	-4%	1	-3%	.	-3
CCn1c(C)nc2cc(-c3nc4n(n3)Cc3ccccc3-4)ccc21	16µM*	-10	-14%	-9%	-22
NNc1nc2cc3c(cc2s1)OCCO3	0%	32*	0%	-30%	64*
CCC(=O)NC(=S)Nc1ccc(NC(=O)c2cccnc2)cc1	1%	2	2%	-1%	-16
COC(=O)CSc1nc(C)cc(C(F)(F)F)c1C#N	3%	-3	-12%	5%	-11
SMILES	LmPK inh	CHX counter	NS1 function inh	Giardia FBPA inh	Shiga toxin inh
CC(/C=C/c1ccccc1)=N/NC(=O)CNC(=O)c1ccc2c(c1)OCO2	5%	-3	-7%	6%	-7
COc1cc(OC)cc(C(=O)N2CCCC(c3nc(-c4ccc(C)o4)no3)C2)c1 (stereo unspecified)	1%	1	-4%	1%	-2
Cn1cc(/C=C/C(=O)c2ccccc2)c2ccccc21	-7%	41*	-9%	-30%	74*
COc1ccccc1N1CCN(C(=O)CCNS(=O)(=O)c2cc(Br)cnc2N)CC1	0%	-4	-23%	.	-3
O=C(CSc1ncnc2ccccc12)c1cccs1	-9%	14	.	-5%	31
N/C(=N\OC(=O)COc1ccc(Br)cc1)c1ccncc1	7%	-3	-1%	7%	19
COc1c(C(=O)Nc2nnc(C3CC3)s2)csc1Cl	-4%	36*	-30%	.	54*
Cc1nc2ccc(NC(=O)N3CCSCC3)cc2nc1C	-6%	-3	1%	-24%	4
CCOC(=O)c1nn(-c2ccc3c(c2)OCCO3)cc1O	?	40*	.	-1%	84*

Screening results (PubChem)
